# Several values for one entry are separate records, joined by “and”; a condition that tells them apart may be missing. Equal entries are not always repeated. Some structures have more than one record in an assay (separate samples or runs), and their calls can disagree. Activity calls are given as the source filed them. Entries that show only a call come without a potency. Unless noted, calls come from the whole dose curve; as a rule, active = well fitted curve in the direction sought with a large enough effect in the repeat runs; inconclusive = weak or mixed curves; inactive = no such curve, though single readings can be large; an effect the other way counts as inactive or inconclusive.
# What was measured:
# [1] = qHTS assay to identify small molecule antagonists of the glucocorticoid receptor (GR) signaling pathway - cell viability counter screen (AID 720693); note: nearly all actives have a fitted effect of over 55% in size; note: potency is the fitted concentration of half-maximal effect
# [2] = qHTS assay for identifying genotoxic compounds that show differential cytotoxicity against isogenic chicken DT40 cell lines with known DNA damage response pathways - wild type cell line (AID 743012); note: nearly all actives have a fitted effect of over 60% in size; note: potency is the fitted concentration of half-maximal effect
# Procedure, shortened: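 Viability by ATP luminescence (CellTiter-Glo, 30 min RT) after 40 h compound treatment at 37 C/5% CO2, using 300 parental DNA repair-proficient DT40 cells per well.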
# [3] = qHTS assay for identifying genotoxic compounds that show differential cytotoxicity against isogenic chicken DT40 cell lines with known DNA damage response pathways - Rev3 mutant cell line (AID 743014); note: nearly all actives have a fitted effect of over 55% in size; note: potency is the fitted concentration of half-maximal effect
# [4] = qHTS assay for identifying genotoxic compounds that show differential cytotoxicity against isogenic chicken DT40 cell lines with known DNA damage response pathways - Rad54/Ku70 mutant cell line (AID 743015); note: nearly all actives have a fitted effect of over 60% in size; note: potency is the fitted concentration of half-maximal effect
# [5] = qHTS assay to identify small molecule antagonists of the androgen receptor (AR) signaling pathway - cell viability counter screen (AID 743033; note: nearly all actives have a fitted effect of over 45% in size; note: potency is the fitted concentration of half-maximal effect)
# [6] = qHTS assay to identify small molecule antagonists of the androgen receptor (AR) signaling pathway using the MDA cell line - cell viability counter screen (AID 743041; note: nearly all actives have a fitted effect of over 45% in size; note: potency is the fitted concentration of half-maximal effect)
# Procedure, shortened: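 Viability read by CellTiter-Fluor fluorescence in the same wells as the antagonist screen, added after 15.5 h of a 16 h, 37C exposure. Human breast carcinoma MDA-kb2 AR-luc cells, compounds co-dosed with agonist R1881.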
# [7] = qHTS assay to identify small molecule antagonists of the thyroid receptor (TR) signaling pathway - cell viability counter screen (AID 743064); note: nearly all actives have a fitted effect of over 50% in size; note: potency is the fitted concentration of half-maximal effect
# Procedure, shortened: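 Same-well viability check: GH3.TRE-Luc cells stimulated with 1 nM T3 alongside test compound for 23.5 h, followed by CellTiter-Fluor fluorescence.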
# [8] = qHTS assay to identify small molecule antagonists of the thyroid receptor (TR) signaling pathway (AID 743065); note: nearly all actives have a fitted effect of over 55% in size; note: potency is the fitted concentration of half-maximal effect
# Procedure, shortened: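 Antagonism measured as loss of luciferase signal in GH3 cells stably carrying a TRE-luciferase reporter, co-treated with compound and T3 (1 nM final) for 23.5 h at 37 C. Viability was read in the same well by CellTiter-Fluor.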
# [9] = tested on: thyroid hormone receptor (rat, GH3 cells); assay: qHTS assay to identify small molecule agonists of the thyroid receptor (TR) signaling pathway (AID 743066; calls by dose curve)
# [10] = target: Estrogen receptor (Homo sapiens) (UniProt P03372); assay: qHTS assay to identify small molecule antagonists of the estrogen receptor alpha (ER-alpha) signaling pathway (AID 743069; active = well fitted curve in the direction sought with a large enough effect in the signal ratio in the repeat runs, not every such curve was filed as active; inconclusive = weak or mixed curves, or effect the other way; inactive = no such curve, though single readings can be large or run the other way; the % refers to the signal ratio; note: potency is the fitted concentration of half-maximal effect)
# Procedure, shortened: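 Antagonist mode: compounds in DMSO were co-added with 17beta-estradiol to ER-alpha-bla HEK293 cells (2% charcoal-stripped serum) and left 18 h at 37C. Reporter inhibition was measured as FRET fluorescence after 2 h LiveBLAzer substrate at room temperature.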
# [11] = qHTS assay to identify small molecule antagonists of the estrogen receptor alpha (ER-alpha) signaling pathway - cell viability counter screen (AID 743074; calls by dose curve;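 note: HEK293 cells carrying ER-alpha-UAS-bla reporter stimulated with 17beta-estradiol; nearly all actives have a fitted effect of over 45% in size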; note: potency is the fitted concentration of half-maximal effect)
# [12] = target: Estrogen receptor (Homo sapiens) (UniProt P03372); assay: qHTS assay to identify small molecule agonists of the estrogen receptor alpha (ER-alpha) signaling pathway (AID 743075; calls by dose curve;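 note: HEK293 GripTite cells with ER-alpha and UAS-driven beta-lactamase reporter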; note: potency is the fitted concentration of half-maximal effect)
# [13] = target: Estrogen receptor (Homo sapiens) (UniProt P03372); assay: qHTS assay to identify small molecule agonists of the estrogen receptor alpha (ER-alpha) signaling pathway using the BG1 cell line (AID 743079); note: nearly all actives have a fitted effect of over 20% in size; note: potency is the fitted concentration of half-maximal effect
# [14] = qHTS assay to identify small molecule antagonists of the estrogen receptor alpha (ER-alpha) signaling pathway using the BG1 cell line (AID 743080; calls by dose curve;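 note: BG1 cells stimulated with 17beta-estradiol alongside compound; series mostly up to about 70 µM; nearly all actives have a fitted effect of over 25% in size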)
# Procedure, shortened: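 Endogenous full-length ER-alpha in BG1-Luc-4E2 cells drives a stably integrated 4×ERE luciferase gene; compounds were tested against 17beta-estradiol over 21.5 h, with luminescence and multiplexed viability fluorescence recorded.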
# [15] = qHTS assay to identify small molecule antagonists of the estrogen receptor alpha (ER-alpha) signaling pathway using the BG1 cell line - cell viability counter screen (AID 743081);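 note: compound given together with 17beta-estradiol as the ER stimulus; nearly all actives have a fitted effect of over 45% in size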; note: potency is the fitted concentration of half-maximal effect
# Aromatase (Homo sapiens) = Aromatase (Homo sapiens) (UniProt P11511); assay: qHTS assay to identify aromatase inhibitors (AID 743083); note: nearly all actives have a fitted effect of over 55% in size; note: potency is the fitted concentration of half-maximal effect
# [16] = target: Androgen receptor (Homo sapiens) (UniProt P10275); assay: qHTS assay to identify small molecule agonists of the androgen receptor (AR) signaling pathway (AID 743036; active = well fitted activation curve with a large enough effect in the signal ratio in the repeat runs, with a control signal flat, not every such curve was filed as active; inconclusive = weak or mixed curves, or effect the other way; inactive = no such curve, though single readings can be large or run the other way; the % refers to the signal ratio)
# Procedure, shortened: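 Agonist activity was scored by beta-lactamase reporter fluorescence in stably transfected HEK293 cells exposed to compounds for 16 h at 37C and 5% CO2. Substrate loading took 2 h at room temperature.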
# [17] = target: Androgen receptor (Homo sapiens) (UniProt P10275); assay: qHTS assay to identify small molecule agonists of the androgen receptor (AR) signaling pathway using the MDA cell line (AID 743040; note: nearly all actives have a fitted effect of over 20% in size)
# Procedure, shortened: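 Luciferase agonist assay: 16 h compound exposure at 37C without CO2 in MDA-kb2 AR-luc cells, whose MMTV promoter responds to both AR and GR. Luminescence measured after 30 min room-temperature incubation with ONE-Glo.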
# [18] = target: Androgen receptor (Homo sapiens) (UniProt P10275); assay: qHTS assay to identify small molecule antagonists of the androgen receptor (AR) signaling pathway using the MDA cell line (AID 743042; note: nearly all actives have a fitted effect of over 55% in size; note: potency is the fitted concentration of half-maximal effect)
# Procedure, shortened: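 Antagonist mode: compounds plus R1881 agonist added to MDA-kb2 AR-luc cells, incubated 16 h at 37C. Luciferase reporter luminescence quantified, with multiplexed CellTiter-Fluor readout for cell viability.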
# [19] = target: Androgen receptor (Homo sapiens) (UniProt P10275); assay: qHTS assay to identify small molecule antagonists of the androgen receptor (AR) signaling pathway (AID 743035; active = well fitted inhibition curve with a large enough effect in the signal ratio in the repeat runs, not every such curve was filed as active; inconclusive = weak or mixed curves, or effect the other way; inactive = no such curve, though single readings can be large or run the other way; the % refers to the signal ratio)
# Procedure, shortened: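 Antagonist mode: AR-bla HEK293 cells co-treated with test compounds and agonist R1881 for 16 h at 37C, 5% CO2. Beta-lactamase activity read as FRET fluorescence after 2 h room-temperature substrate loading.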
# Chain of Aromatase (Homo sapiens) (P11511 whole entry, looked up): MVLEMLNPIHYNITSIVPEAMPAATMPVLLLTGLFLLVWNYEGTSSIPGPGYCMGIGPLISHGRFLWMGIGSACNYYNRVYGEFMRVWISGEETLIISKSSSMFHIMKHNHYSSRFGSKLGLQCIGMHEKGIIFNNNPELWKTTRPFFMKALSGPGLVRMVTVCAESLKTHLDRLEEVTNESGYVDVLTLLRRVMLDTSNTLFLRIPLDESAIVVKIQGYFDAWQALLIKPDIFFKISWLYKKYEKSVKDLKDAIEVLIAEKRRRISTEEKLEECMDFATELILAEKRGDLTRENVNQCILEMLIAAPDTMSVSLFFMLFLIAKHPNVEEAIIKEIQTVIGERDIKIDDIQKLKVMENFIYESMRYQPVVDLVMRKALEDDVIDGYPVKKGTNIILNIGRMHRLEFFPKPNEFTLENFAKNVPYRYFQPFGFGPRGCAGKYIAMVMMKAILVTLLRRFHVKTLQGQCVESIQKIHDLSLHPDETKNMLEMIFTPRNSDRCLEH
# Chain of Estrogen receptor (Homo sapiens) (P03372 whole entry, looked up): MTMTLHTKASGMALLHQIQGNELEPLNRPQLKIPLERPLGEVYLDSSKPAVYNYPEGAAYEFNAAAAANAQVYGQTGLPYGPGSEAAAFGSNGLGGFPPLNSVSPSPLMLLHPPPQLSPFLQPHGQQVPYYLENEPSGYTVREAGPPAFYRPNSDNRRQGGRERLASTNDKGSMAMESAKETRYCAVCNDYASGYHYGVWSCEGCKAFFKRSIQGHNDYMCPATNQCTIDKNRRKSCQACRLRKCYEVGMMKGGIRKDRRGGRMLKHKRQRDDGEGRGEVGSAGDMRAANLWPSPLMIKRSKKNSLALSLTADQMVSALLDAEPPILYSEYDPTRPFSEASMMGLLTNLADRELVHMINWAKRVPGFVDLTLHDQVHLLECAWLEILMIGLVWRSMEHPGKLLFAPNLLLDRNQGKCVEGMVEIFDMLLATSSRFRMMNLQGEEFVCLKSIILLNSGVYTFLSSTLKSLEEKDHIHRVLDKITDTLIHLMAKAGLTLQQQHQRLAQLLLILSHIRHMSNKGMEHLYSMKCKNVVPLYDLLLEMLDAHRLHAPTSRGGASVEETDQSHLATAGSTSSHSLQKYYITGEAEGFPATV
# Chain of Androgen receptor (Homo sapiens) (P10275 whole entry, looked up): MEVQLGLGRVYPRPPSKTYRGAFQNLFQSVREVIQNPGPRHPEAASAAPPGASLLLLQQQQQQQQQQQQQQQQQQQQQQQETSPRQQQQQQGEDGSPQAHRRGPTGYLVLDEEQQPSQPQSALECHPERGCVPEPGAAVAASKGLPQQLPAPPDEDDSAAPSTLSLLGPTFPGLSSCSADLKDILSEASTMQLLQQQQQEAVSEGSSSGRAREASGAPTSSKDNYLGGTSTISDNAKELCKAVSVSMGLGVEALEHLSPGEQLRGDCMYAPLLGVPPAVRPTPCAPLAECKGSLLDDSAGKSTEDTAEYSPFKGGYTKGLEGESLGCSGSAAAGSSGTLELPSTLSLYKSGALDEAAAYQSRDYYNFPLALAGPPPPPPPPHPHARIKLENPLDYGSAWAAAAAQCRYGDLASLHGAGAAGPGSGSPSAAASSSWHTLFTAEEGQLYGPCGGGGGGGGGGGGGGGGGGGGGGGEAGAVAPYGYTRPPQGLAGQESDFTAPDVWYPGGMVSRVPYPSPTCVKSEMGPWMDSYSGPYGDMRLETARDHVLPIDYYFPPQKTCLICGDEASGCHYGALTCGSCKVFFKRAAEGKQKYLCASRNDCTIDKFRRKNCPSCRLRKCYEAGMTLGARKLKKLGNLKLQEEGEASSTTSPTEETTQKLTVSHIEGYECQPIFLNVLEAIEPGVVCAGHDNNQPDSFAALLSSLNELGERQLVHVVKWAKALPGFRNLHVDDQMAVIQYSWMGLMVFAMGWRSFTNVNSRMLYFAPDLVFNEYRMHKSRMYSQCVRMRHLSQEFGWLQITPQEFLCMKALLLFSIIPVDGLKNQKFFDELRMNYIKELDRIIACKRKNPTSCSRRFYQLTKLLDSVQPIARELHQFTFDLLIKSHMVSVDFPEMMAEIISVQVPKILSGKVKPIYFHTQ
SMILES,Potency [1],Potency [2],Potency [3],Potency [4],Potency [5],Potency [6],Potency [7],Potency [8],Potency [9],Potency [10],Potency [11],Potency [12],Potency [13],Potency [14],Potency [15],Potency (Aromatase (Homo sapiens)),outcome [16],Potency [17],Potency [18],Potency [19]
CCOC(=O)C(C)Oc1ccc(Oc2cnc3cc(Cl)ccc3n2)cc1 (configuration not stated),inactive,40.5 µM (active),inactive and 40.5 µM (active),inactive and 45.5 µM (active),inactive,inactive,inactive,inactive,inactive,inactive,inactive,inactive,inactive,inactive,inactive,inactive,–,–,–,–
[Na+],inactive,inactive,inactive,inactive,inactive,inactive,inactive,inactive,inactive,inactive,inactive,inactive,inactive,inactive,inactive,inactive,–,–,–,–
CCCCCCCCCCCCO,inactive,inactive,inactive,inactive,inactive,inactive,inactive,inactive,inactive,inactive,inactive,inactive,inactive,inactive,inactive,inactive,–,–,–,–
CC(=O)O[C@]1(C(C)=O)CC[C@H]2[C@@H]3C=C(Cl)C4=CC(=O)CC[C@]4(C)[C@H]3CC[C@@]21C,inactive,10.6 µM (active) and 27.3 µM (active),11.9 µM (active),18.8 µM (active),inactive,inactive,inactive,26.6 µM (active) and 54.4 µM (active),inactive,–,inactive,inactive,–,–,inactive,inactive,–,–,–,–
CCCCCCOCCOCCO,inactive,inactive,inactive,inactive,inactive,inactive,inactive,inactive,inactive,–,inactive,–,–,–,inactive,inactive,–,–,–,–
C1COCCN1,inactive,inactive,inactive,inactive,inactive,inactive,–,inactive,inactive,inactive,inactive,inactive,inactive,inactive,inactive,inactive,–,–,–,–
c1ccc2ncccc2c1,inactive,inactive,inactive,inactive,inactive,inactive,inactive,inactive,inactive,inactive,–,inactive,inactive,inactive,inactive,inactive,–,–,–,–
OCCNCCO,inactive,inactive,inactive,inactive,inactive,inactive,inactive,–,–,inactive,17.4 µM (active) and inactive,inactive,inactive,inactive,inactive,inactive,–,–,–,–
Cc1ccc2c(c1)C(=O)OC2=O,inactive,inactive,inactive,inactive,inactive,inactive,inactive,inactive,inactive,–,inactive,–,–,–,inactive,inactive,–,–,–,–
[O-]/[N+](=N\O)c1ccccc1,inactive,inactive,inactive,inactive,inactive,inactive,inactive,inactive,inactive,inactive,–,inactive and 55 µM [activator] (active),61.1 µM (active),–,inactive,inactive,–,–,–,–
CCCN1C=CN(C)C1,inactive,inactive,inactive,inactive,inactive,inactive,inactive,–,–,inactive,inactive,inactive,inactive,inactive,inactive,inactive,–,–,–,–
CN(Cc1cnc2nc(N)nc(N)c2n1)c1ccc(C(=O)N[C@@H](CCC(=O)O)C(=O)O)cc1,inactive,–,11.9 nM (active) and 1.7 nM (active),13.3 nM (active) and 1.7 nM (active),0.0756 µM (active),inactive,–,335 nM (active) and 54.5 nM (active),inactive,–,239 nM (active),inactive,inactive,–,inactive,inactive,inactive,inactive,inactive,–
C1CN(SSN2CCOCC2)CCO1,inactive,27.3 µM (active),42.8 µM (active) and 27.3 µM (active),19.3 µM (active),–,inactive,67.9 µM (active),60.5 µM (active),inactive,inactive,inactive,inactive,inactive,inactive,inactive,–,–,–,–,–
FC(F)(F)C(Cl)Br (configuration not stated),inactive,–,inactive,inactive,inactive,inactive,inactive,inactive,inactive,inactive,inactive,inactive,inactive,inactive,inactive,inactive,–,–,–,–
COc1cc([C@H]2Oc3cc([C@H]4Oc5cc(O)cc(O)c5C(=O)[C@@H]4O)ccc3O[C@@H]2CO)ccc1O,inactive,inactive,inactive,29.8 µM (active) and 48.4 µM (active),inactive,inactive,–,inactive,inactive,–,inactive,inactive,inactive,inactive,inactive,inactive,–,–,–,–
Cc1ccc(C)c(O)c1,inactive,inactive,inactive,inactive,inactive,inactive,–,inactive,inactive,–,inactive,–,–,–,inactive,inactive,–,–,–,–

SMILES,Potency [1],Potency [2],Potency [3],Potency [4],Potency [5],Potency [6],Potency [7],Potency [8],Potency [9],Potency [10],Potency [11],Potency [12],Potency [13],Potency [14],Potency [15],Potency (Aromatase (Homo sapiens)),outcome [16],Potency [17],Potency [18],Potency [19]
Brc1nc2ccccc2s1,inactive,inactive,inactive,inactive,inactive,inactive,–,inactive,inactive,inactive,–,inactive,inactive,inactive,inactive,inactive,–,–,–,–
ClC/C=C/CCl,inactive,inactive,inactive,inactive,inactive,inactive,–,inactive,inactive,inactive,inactive,inactive,inactive,inactive,inactive,inactive,–,–,–,–
COCCOCCOCCO,inactive,inactive,inactive,inactive,inactive,inactive,–,–,–,–,inactive,–,–,–,inactive,inactive,–,–,–,–
C=CC(=O)OCCCC,inactive,inactive,inactive,inactive,inactive,inactive,–,inactive,inactive,–,–,–,–,–,inactive,inactive,–,–,–,–
COc1ccc2nc(N)sc2c1,inactive,–,inactive,inactive,inactive,inactive,–,inactive,inactive,inactive,inactive,inactive,30.6 µM (active) and 54.5 µM (active),–,inactive,inactive,inactive,inactive,inactive,inactive
C=CCNCC=C,inactive,–,inactive,inactive,inactive,inactive,inactive,inactive,inactive,inactive,inactive,inactive,inactive,inactive,inactive,inactive,–,–,–,–
C=C[C@H]1CN2CC[C@H]1C[C@H]2[C@H](O)c1ccnc2ccc(OC)cc12,inactive,13.3 µM (active) and 8.41 µM (active) and 54.5 µM (active),23.7 µM (active) and 13.3 µM (active) and 27.3 µM (active),26.6 µM (active) and 13.3 µM (active) and 27.3 µM (active),inactive,inactive,–,–,–,–,inactive,–,–,–,inactive,inactive,–,–,–,–
Nc1ccc(O)c(N)c1,inactive,24.3 µM (active),inactive and 27.3 µM (active),27.3 µM (active),inactive,–,–,–,inactive,inactive,inactive,inactive,–,inactive,60.7 µM (active) and 61.1 µM (active),inactive,–,–,–,–
c1ccc2c(c1)ccc1ncccc12,inactive,–,inactive,inactive,inactive,inactive,inactive,–,–,–,inactive,–,inactive,inactive,inactive,inactive,inactive,inactive,–,inactive
O=Cc1ccccc1C=O,23.9 µM (active) and 4.36 µM (active),–,8.41 µM (active) and 2.17 µM (active),11.9 µM (active) and 2.43 µM (active),inactive,24.3 µM (active),10.6 µM (active) and 2.43 µM (active),9.44 µM (active) and 2.17 µM (active),inactive,inactive,inactive,23.9 µM [activator] (active) and inactive,21.1 µM (active) and 30.6 µM (active),–,inactive,inactive and 8.63 µM (active),–,inactive,8.63 µM (active),–
Nc1ccc2c(O)cc(S(=O)(=O)O)cc2c1,inactive,inactive,–,inactive,inactive,–,inactive,54.5 µM (active),inactive,–,inactive,–,–,–,inactive,inactive,–,–,–,–
C[C@]12CC[C@@H]3c4ccc(O)cc4CC[C@H]3[C@@H]1CC[C@@H]2O,24.5 µM (active),29.8 µM (active) and 61.1 µM (active),23.7 µM (active) and 54.4 µM (active) and 54.5 µM (active),26.6 µM (active) and 54.5 µM (active),inactive,inactive,–,27.3 µM (active) and 30.6 µM (active),inactive,–,inactive,–,–,–,inactive,inactive,–,–,–,–
CC(=O)[C@H]1CC[C@H]2[C@@H]3CC=C4C[C@@H](O)CC[C@]4(C)[C@H]3CC[C@]12C,inactive,inactive,0.485 µM (active),inactive,inactive,inactive,–,–,inactive,inactive,inactive,952 nM [inconclusive] (active) and 3.46 µM [inconclusive] (active),596 nM (active) and 5.44 µM (active),inactive,inactive,inactive,–,–,–,–
COc1ccc(C(=O)c2ccccc2O)c(O)c1,inactive,inactive,inactive,inactive,inactive,inactive,–,inactive,inactive,–,inactive,–,–,–,inactive,inactive,–,–,–,–
CC(=O)Oc1ccc(C(c2ccc(OC(C)=O)cc2)c2ccccn2)cc1,inactive,23.7 µM (active) and inactive,–,–,inactive,–,–,inactive,inactive,19 µM [inconclusive] (active) and 24.4 µM [inconclusive] (active),inactive,3.01 µM [activator] (active),–,–,2.11 µM (active) and 1.92 µM (active),inactive,inactive,inactive,0.765 µM (active),inactive
